G9a inh = blocks human histone lysine methyltransferase G9a; 350,000 compounds, 8.8% hits; G9a H3K9 monomethylation, AlphaScreen, 2 h; Potency, µM (titrated, usually from 102 µM), for inactives: at the top dose activity, negative = inhibition, actives largely listed as inhibitors; further: potency means the concentration at half of the fitted maximal effect; on the % scale 0 is the no-effect control and ±100 the full control effect; nearly all actives have a fitted effect of over 75% in size
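Compounds were preincubated with 20 nM G9a for 15 min, after which biotinylated H3K9 peptide (500 nM) and SAM (20 uM) started a 2 h room-temperature reaction. Monomethylated product was quantified by antibody-based AlphaScreen chemiluminescence.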
JMJD2A Tudor = inhibitors of human JMJD2A Tudor domain. O75164. AlphaScreen JMJD2A-Tudor / H3K4me3 peptide binding. Potency, µM (top dose mostly 114 µM), for inactives: at the top dose activity change, negative = inhibition, usual class: inhibitors. 390,000 compounds, 4.4% hits. AID 504339; further: potency means the concentration at half of the fitted maximal effect; on the % scale 0 is the no-effect control and ±100 the full control effect; nearly all actives have a fitted effect of over 50% in size
HP1b binding inh = blocks HP1-beta chromodomain binding to methylated histone tails. P83916. AlphaScreen HP1-beta / biotin-H3K9me3 peptide binding. Potency, µM (series often up to 114 µM), inactives show at the highest dose activity change, negative = inhibition, hits mostly inhibitors. 390,000 compounds, 0.56% hits. AID 540317; further: potency means the concentration at half of the fitted maximal effect; nearly all actives have a fitted effect of over 70% in size
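AlphaScreen: HP1-beta (50 nM) preformed 30 min with biotin-H3(1-18)K9me3 peptide (50 nM) in PBS pH 7.4, 0.01% Tween-20. Compound added for 30 min at RT, then streptavidin donor/nickel chelate acceptor beads (10 ug/mL) for 30 min.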
BAZ2B block = blocks human BAZ2B; Q9UIF8; AlphaScreen BAZ2B-H3K14Ac peptide displacement; Potency, µM (titrated, usually from 114 µM), for inactives: at the highest dose activity change, negative = inhibition, most hits filed as inhibitors; 360,000 compounds, 4.4% hits; AID 504333; further: potency means the concentration at half of the fitted maximal effect; on the % scale 0 is the no-effect control and ±100 the full control effect; nearly all actives have a fitted effect of over 60% in size
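BAZ2B (50 nM) with biotin-H3(5-23)K14Ac peptide (50 nM) in PBS pH 7.4, 0.01% Tween-20, preformed 30 min, then compound 30 min at room temperature; top concentration 110uM. AlphaScreen streptavidin donor/nickel chelate acceptor beads (10 ug/mL final), 20 min dark, signal read.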
CtBP-E1A blk = blocks the CtBP interaction with E1A. AlphaScreen GST-E1A/His-CtBP binding, 1536-well; stronger effect = lower value. 340,000 compounds, 0.49% hits. activity change, % (no concentration beside the values); in the data active means activity change below about -65%; inconclusive means mostly about -30% to -63%; further: on the % scale 0 is the no-effect control and ±100 the full control effect
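Protein mix (5X: 125 nM each GST-E1A, His-CtBP) was incubated with pinned compound 2 h at 37 deg C in dark, in 50 mM Tris pH 8.0 buffer with 300 mM NaCl. Glutathione donor and nickel acceptor beads followed; AlphaScreen signal read after 1 h.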
Six1-Eya2 blk = blocks human Six1 binding to Eya2; 360,000 compounds, 0.56% hits; AlphaScreen GST-Six1/His-Eya2 binding, biochemical; stronger effect = lower value; Q15475+O00167; activity change, % (no concentration beside the values); in the data active means activity change below about -65%; inconclusive means mostly about -30% to -63%; further: on the % scale 0 is the no-effect control and ±100 the full control effect
Target sequence (O00167 whole entry, looked up): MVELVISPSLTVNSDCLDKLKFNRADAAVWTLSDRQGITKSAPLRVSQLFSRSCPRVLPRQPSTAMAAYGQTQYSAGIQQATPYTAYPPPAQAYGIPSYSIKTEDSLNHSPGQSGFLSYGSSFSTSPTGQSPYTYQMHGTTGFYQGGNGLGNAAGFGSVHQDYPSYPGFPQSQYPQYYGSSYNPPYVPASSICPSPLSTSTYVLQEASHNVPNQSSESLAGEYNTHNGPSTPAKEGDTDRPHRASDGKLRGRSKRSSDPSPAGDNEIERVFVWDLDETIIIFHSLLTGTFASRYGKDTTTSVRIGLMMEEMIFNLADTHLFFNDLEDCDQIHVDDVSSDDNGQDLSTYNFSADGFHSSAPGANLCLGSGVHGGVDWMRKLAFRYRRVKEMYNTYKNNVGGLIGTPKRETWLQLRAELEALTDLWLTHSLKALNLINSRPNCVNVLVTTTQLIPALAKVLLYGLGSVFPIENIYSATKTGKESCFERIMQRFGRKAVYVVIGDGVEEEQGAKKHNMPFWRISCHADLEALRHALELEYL
Target sequence (Q15475 whole entry, looked up): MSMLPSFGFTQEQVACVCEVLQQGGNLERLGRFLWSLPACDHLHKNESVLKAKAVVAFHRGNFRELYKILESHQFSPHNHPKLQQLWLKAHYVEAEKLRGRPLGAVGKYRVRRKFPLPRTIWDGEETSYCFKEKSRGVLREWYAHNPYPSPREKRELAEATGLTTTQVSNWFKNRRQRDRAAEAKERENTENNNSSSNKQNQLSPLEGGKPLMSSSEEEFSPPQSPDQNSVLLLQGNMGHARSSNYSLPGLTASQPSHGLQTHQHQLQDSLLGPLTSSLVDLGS
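Six1/Eya2 binding was read as AlphaScreen signal after compounds were pinned into GST-Six1 plus His-tagged Eya2 (5X stock 250/500 nM) in pH 8.0 Tris/NaCl/TCEP buffer, beads added, then incubated 1 h, 37 C, dark.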
The depositor's hits bear a star; ? = inconclusive; . = no result shown; ! = not active in a repeat; [ ] = another dose, or the depositor's remark. An excerpt weighted towards active compounds, which were near 10% of everything screened. Unless noted, the call rests on the fitted dose curve; in most records, active means well fitted inhibition curve with a large enough effect; inconclusive means small, poorly fitted or top-dose-only effect; inactive means no such curve, though single readings can be large or run the other way.

SMILES	G9a inh	JMJD2A Tudor	HP1b binding inh	BAZ2B block	CtBP-E1A blk	Six1-Eya2 blk
CN(O)/C=C/C(=O)c1ccc(Br)cc1	20µM*	50µM*	-22%	-31%	2	5
Cc1ccc(CNS(=O)(=O)c2cc(F)ccc2CN2C(=O)c3cccnc3C2=O)o1	?	-19%	50%	50µM*	20	4
COc1ccc(OC)c(CCNC(=O)c2cnn(-c3ccccc3)c2-n2cccc2)c1	-8%[59 µM]	?	-2%	-39%	.	.
CS(=O)(=O)Nc1ccc(-c2n[nH]c(=S)n2-c2ccccc2)cc1	0.5µM*	5.6µM*	26%	-7%	0	1
NC(=S)NNC(=O)COc1ccccc1O	?	-20%	31%	-5%	5	1
CCNC(=S)N1CCN(C(c2ccccc2)c2ccccc2)CC1	-12%[59 µM]	-34%	16%	-1%	6	-5
CCOC(=O)C1CCCN(c2ncnc3c2nnn3C)C1 (stereo not given)	-10%[59 µM]	-15%	51%	2%	.	.
Nc1nonc1-n1nnc(C(=O)N/N=C\c2cccc(Cl)c2)c1CN1CCOCC1	40µM*	-12%	22%	-1%	?	-4
Cc1coc2c1C(=O)C(=O)c1c-2ccc2c1CCCC2(C)C	2.2µM*	45µM*	?	7.9µM*	-15	-7
COc1cc(Sc2ccc(C)cc2)c(OC)cc1N	3.5µM*	22µM*	28µM*	14µM*	?	?
CCOC(=O)c1c(C)[nH]c(C)c1S(=O)(=O)N1CCCC(C(=O)N2CCN(c3ccccc3F)CC2)C1 (stereo not given)	-1%[59 µM]	?	-14%	?	.	.
COc1cc(/C=N/NC(=O)c2cccc(S(=O)(=O)N3CCCC3)c2)cc(OC)c1O	14µM*	-10%	14%	10%	?	?
CCCN(c1ccc(C(C)C)cc1)S(=O)(=O)c1ccc2c(c1)CCN2C(=O)CC	-8%[59 µM]	-1%	15%	-6%	.	.
Cc1cccc(-n2c(O)c(C=Nc3ccccc3-c3n[nH]c(=S)[nH]c3=O)c3ccccc3c2=O)n1	40µM*	?	9%	-34%	.	-6
CCCCCC(=O)N1C[C@H](n2cc(-c3ccc(F)cc3)nn2)[C@@H](O)C[C@@H]1c1ccc(Cl)cc1	.	.	.	.	4	-9
O=C(O)CC/C(=C\c1ccc(N2CCCC2)c([N+](=O)[O-])c1)c1nc2ccccc2s1	13µM*	-35%[57.1 µM]	?	40µM*	4	?
Cc1ccc(NC(=S)N2CCn3cccc3C2c2cccnc2)cc1 (stereo not given)	45µM*	?	-7%	?	1	-14
Nn1c(Cc2cccc3ccccc23)nnc1SC1CCOC1=O (stereo not given)	?	89µM*	37%	-37%	5	6
COc1cccc(CNC(=O)c2ccc(-c3nc(CSc4ccccc4)c(C)o3)cc2)c1	0%[59 µM]	-4%	38%	-4%	.	.
Cc1cccc(NC(=O)CSCC(=O)Nc2cc(Cl)ccc2N2CCN(C)CC2)c1	79µM*	-15%	31%	-14%	1	6
O=C(c1ccccc1)N1CCN(CCc2ccncc2)CC1	-21%[59 µM]	-8%	43%	-2%	.	.
O=C(c1cc(-n2cnnc2)ccc1Cl)N1CCN(c2nc(-c3ccccc3)cs2)CC1	6%	56µM*	?	-2%	?	-24
CCN(CC)c1ccc(CNc2ccc(Br)cn2)cc1	?	?	-22%	22µM*	?	?
Oc1ccc(Cl)cc1C1C=C(c2ccc3c(c2)OCO3)NC(c2ccc(Br)cc2)N1 (stereo not given)	.	-18%[57.1 µM]	2%[57 µM]	.	.	.
O=C(CNCc1ccccn1)Nc1cc(S(=O)(=O)N2CCCCC2)ccc1Cl	25%	79µM*	51%	.	-88*	-86*
SMILES	G9a inh	JMJD2A Tudor	HP1b binding inh	BAZ2B block	CtBP-E1A blk	Six1-Eya2 blk
CCC(=O)Nc1ccc(C(=O)CSc2nnc(-c3ccc(O)cc3)n2CC2CCCO2)cc1 (stereo not given)	45µM*	?	1%	?	0	2
CCN(CC(=O)Nc1ccc(NC(C)=O)cc1)C(=O)c1cc2c(s1)CCCC2	-11%[12.7 µM]	-21%	22%	6%	2	4
CC(C)NC(=O)N1CC[C@@]2(CCCN(C(=O)c3cc(C(F)(F)F)cc(C(F)(F)F)c3)C2)C1	-4%[12.7 µM]	.	.	.	.	.
Cc1oc(-c2ccc(Cl)cc2)cc1C(=O)O	.	-18%	8%	-12%	6	-6
COCCCN(CC(=O)Nc1ccc(N2CCOCC2)cc1)S(=O)(=O)c1ccc(Cl)cc1	?	79µM*	?	.	8	0
CN(C)c1ccc(C(CNC(=O)c2c(F)cccc2Cl)N2CCOCC2)cc1 (stereo not given)	-38%[59 µM]	-18%	4%	-19%	.	.
NS(=O)(=O)c1ccc(N2CCCC2=O)c([N+](=O)[O-])c1	?	9%	55%	-11%	11	2
CCC1=NN2C(=N)/C(=C\c3ccc(OCCOc4ccccc4OC)cc3)C(=O)N=C2S1	-10%	-7%	16%	-33%	-1	-8
O=C(c1cc(-c2ccccn2)nc2ccc(Cl)cc12)N1CCN(CCc2ccccc2)CC1	6%[59 µM]	-20%	17%	-10%	-2	-5
CC(C)(NO)/C(=N/O)c1cccs1	7.1µM*	10µM*	-26%	45µM*	1	11
CCc1ccc(S(=O)(=O)/N=C2\C=C(Nc3ccc(O)cc3)C(=O)c3ccccc32)cc1	7.1µM*	7.1µM*	10µM*	8.9µM*	-89*	-70*
Cc1cc(C)n(C(=O)Cn2nc([N+](=O)[O-])c(Br)c2C)n1	?	-6%	30%	0%	12	1
COc1ccc2[nH]c3ccccc3c2c1	-36%	-18%	7%	-36%	-6	-1
Cc1cccc(N(C(=O)c2snc(C(N)=O)c2N)C(C(=O)NCC2CCCO2)c2ccc(N(C)C)cc2)c1C (stereo not given)	50µM*	-27%	-10%	28µM*	1	9
CCCCn1c(=O)c2c(nc3n2CCCN3Cc2ccccc2)n(C)c1=O	?	-31%	-10%	-28%	-4	-4
Cc1ccc2scc(N3CCN(c4ccc(F)cc4)CC3)c(=O)c2c1	0%[59 µM]	?	-5%[57 µM]	?	.	.
Cc1cccc2c1-c1sc(C(=O)N(C)c3cccc(C(F)(F)F)c3)cc1CO2	133%[59 µM]	99%	154%	61%	.	.
COc1cc2c(cc1OC)-c1cc(Nc3cccc(F)c3)nc(=O)n1CC2	59%	-2%	-5%	19%	-10	-79*
Cc1ccnc(NS(=O)(=O)c2ccc(N3C(=O)c4c(Cl)c(Cl)c(Cl)c(Cl)c4C3=O)cc2)n1	?	89µM*	?	?	-3	-19
O=C(/C=C/c1ccc(Cl)cc1)Nc1ccc(N2CCCCC2)cc1	-12%	-13%	25%	-3%	2	3
Cc1ccc(NS(=O)(=O)c2c(C(=O)N3CCOCC3)c(C)n(C)c2C)cc1C	4%[59 µM]	-21%	31%	-18%	2	1
